Compound activity as filed in PubChem.
FBW7 activator: human FBW7 E3 ligase activation, primary screen; 0.13% of 650,000 active; normalized activity (activation), % at 26.1 µM; Q969H0; AID 1259310; AlphaScreen FBW7–phospho-cyclin E peptide binding, activator screen; in the data active = normalized activity above about 1.9%;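 also: purified mutant Fbw7 with reduced substrate affinity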
GPR151 ag: activates the human receptor GPR151; 1% of 650,000 active; activation, % at 11.2 µM; PathHunter beta-arrestin GPR151 cells, luminescence; AID 1508602; Q8TDV0; in the data active = activation above about 4.9%;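 also: 0% = median of compound wells and 100% = cells with positive control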
Target sequence (Q8TDV0 whole entry, looked up): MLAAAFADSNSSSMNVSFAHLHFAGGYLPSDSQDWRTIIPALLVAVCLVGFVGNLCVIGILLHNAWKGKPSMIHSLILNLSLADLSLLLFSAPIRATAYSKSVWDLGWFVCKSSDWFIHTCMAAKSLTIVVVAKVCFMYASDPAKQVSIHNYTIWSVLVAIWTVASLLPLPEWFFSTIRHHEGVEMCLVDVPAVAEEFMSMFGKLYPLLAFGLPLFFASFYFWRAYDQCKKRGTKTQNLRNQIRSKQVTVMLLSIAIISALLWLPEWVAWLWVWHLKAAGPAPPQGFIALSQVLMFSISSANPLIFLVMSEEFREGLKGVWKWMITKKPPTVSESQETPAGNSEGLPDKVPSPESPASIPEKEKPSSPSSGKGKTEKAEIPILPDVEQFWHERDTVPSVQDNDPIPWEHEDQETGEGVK
MITF primary: blocks human microphthalmia-associated transcription factor; O75030; AlphaScreen MITF homodimerization, bead proximity signal; 0.91% of 650,000 active; inhibition, % at 2.6 µM; AID 1259374; in the data active = inhibition above about 50%;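 also: 0% = vehicle wells with protein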
TEAD-YAP inh: TEAD-YAP interaction inhibition | HEK-TIYL cells, TEAD-Gal4/YAP UAS-luciferase luminescence | inhibition, % at 9.12 µM | 1.4% of 640,000 active | AID 1259422; in the data active = inhibition above about 32%;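 also: 0% = median of test compound wells and 100% = reference inhibitor wells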
MITF confirm: human MITF inhibition, confirmation | shares compounds with MITF primary | AlphaScreen MITF homodimerization, biotin/His-MITF beads | inhibition, % at 2.6 µM | 16% of 4,700 active | AID 1259372;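 active = inhibition above a cutoff derived from the DMSO control wells, cut at about 28% in these data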;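 also: 0% = MITF dimer wells with DMSO only; inhibitors lower the bead chemiluminescence by keeping MITF from dimerizing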
AlphaScreen DR: AlphaScreen optical interference, dose response counter-screen; shares compounds with MITF primary; 6% of 480 active; IC50, µM; AlphaScreen optical interference counterscreen, cell-free; AID 1259373; call rule not given here
AlphaScreen intf2: optically interferes with AlphaScreen signal | LysRS AlphaScreen counterscreen, signal interference, triplicate | shares compounds with MITF primary | inhibition, % at 2.6 µM | 7.6% of 4,700 active;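 active = inhibition above a cutoff derived from the DMSO control wells, cut at about 30% in these data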
* hit, by the source's call; · = not tested or not shown. A selection: hits, their analogues and other compounds. The true share with any hit is near 3.5%.

SMILES	FBW7 activator	GPR151 ag	MITF primary	TEAD-YAP inh	MITF confirm	AlphaScreen intf2	others
COc1ccc(CN2CCN(Cc3ccc(F)cc3)CC2)cc1	-0.2	0.2	77.9*	-0.7	0.3	12.4
CN1CCN(Cc2cccc(F)c2)CC1	-0.5	-0.2	41.2	-0.7	·	·
c1ccc(CN2CCN(C3CCCCC3)CC2)cc1	-0.4	-0.5	75.0*	4.2	13.6	11.9
CCN1CCN(Cc2c(F)cccc2Cl)CC1	0.2	-0.1	13.4	0.9	·	·
CC(=O)c1ccc(N2CCN(Cc3ccc(F)cc3F)CC2)cc1	0.4	-0.6	54.6*	-6.6	2.0	4.4
OCCN1CCN(Cc2ccc(Cl)cc2Cl)CC1	0.0	-0.3	50.9*	8.3	1.9	1.2
C=CCNc1cc(N2CCNCC2)ccc1[N+](=O)[O-]	-0.1	-1.0	2.3	-14.8	·	·
O=C(c1ccncc1)N1CCN(C2CC3CCC2C3)CC1 (stereo unspecified)	-0.1	2.1	63.6*	-3.6	0.6	14.0
CCN1CCN(c2ccc([N+](=O)[O-])c(-n3nc(C)cc3C)c2)CC1	0.1	1.1	15.3	-0.7	·	·
CCOC(=O)N1CCC(NC(=O)CCc2nc(C3=CCN(C)CC3)no2)CC1	0.5	-1.0	53.3*	6.5	35.0*	14.6	AlphaScreen DR=>6.48
O=c1c2ccccc2nc(/C=C/c2ccccc2)n1-c1ccccc1	-0.1	0.2	5.8	-3.8	·	·
O=c1c2ccccc2nc(-c2ccccc2)n1-c1ccccc1O	0.0	-0.3	67.6*	11.7	32.0*	-5.9	AlphaScreen DR=>6.5
OCCN1CCN(Cc2ccc(Br)cc2)CC1	0.0	1.1	66.5*	6.5	-3.3	3.2
CCCCCC(=O)N1c2ccc(C)cc2C2CN(C)CCC21 (stereo unspecified)	0.3	-0.8	4.5	9.2	·	·
COc1ccc(CN2CCN(c3ccccc3F)CC2)cc1OC	0.2	0.2	52.3*	-5.2	14.6	-9.4
c1ccc(CN2CCN(c3ccccc3)CC2)cc1	-0.2	-1.2	20.1	-5.2	·	·
Cc1cc(C)[n+](-c2ccccc2)c2[nH]c(=O)[nH]c(=O)c12	0.9	1.8	8.1	-5.1	·	·
CCC(C)N1CCN(Cc2cccc(Br)c2)CC1 (stereo unspecified)	-0.2	1.5	73.4*	9.2	8.3	14.7
CN1CCN(Cc2ccc(Cl)c([N+](=O)[O-])c2)CC1	0.0	0.7	3.0	9.2	·	·
CCN1CCN(Cc2ccc(NC(=O)CCc3nc(C4=CCN(C)CC4)no3)cc2)CC1	3.9*	0.4	58.6*	4.5	63.1*	41.5*
CN1C(=O)C2(c3ccccc31)C(C(=O)O)CC1CCCN12 (stereo unspecified)	-0.1	-0.2	-1.2	3.6	·	·
CCC(C)N1CCN(Cc2cc(OC)c(O)c(OC)c2)CC1 (stereo unspecified)	-0.3	-1.7	67.6*	-9.5	7.0	25.1
COc1ccc(CN2CCN(CCO)CC2)cc1OC	0.1	0.2	13.6	-1.0	·	·
Fc1cccc(CN2CCN(Cc3cccc(F)c3)CC2)c1	-0.2	0.1	67.7*	-1.8	-2.3	-6.2
CCOc1cc(CN2CCN(C(C)C)CC2)ccc1OC	0.0	-0.1	54.7*	9.5	8.9	11.3
SMILES	FBW7 activator	GPR151 ag	MITF primary	TEAD-YAP inh	MITF confirm	AlphaScreen intf2	others
CC(C)N1CCN(Cc2cccc(Br)c2)CC1	-0.1	-0.3	81.5*	12.4	14.1	12.7
CN1CCN(c2nc3ccc([N+](=O)[O-])cc3s2)CC1	-0.1	-1.0	9.1	-59.7	·	·
COc1cccc(CCNCc2cc(OC)cc(OC)c2)c1	0.2	-1.7	55.3*	-2.7	-3.8	-2.9
COc1ccc2c(c1)COC1(CCN(C(=O)Nc3cccs3)CC1)O2	1.0	-0.6	7.2	-0.4	·	·
N#Cc1ccc(NC(=O)CN2CCN(S(=O)(=O)/C=C/c3ccccc3)CC2)cc1Cl	-0.1	0.7	-10.3	1.2	·	·
CCC(CC)N1CCN(Cc2ccc(OC)cc2)CC1	0.2	0.0	54.2*	0.3	-5.9	-7.5
Cc1ncc(CN2CCCC(C(=O)c3ccc(C(C)(C)C)cc3)C2)[nH]1 (stereo unspecified)	0.0	2.0	-1.1	20.1	·	·
CCc1ccc(NC(=O)CCc2nc(C3=CCN(C)CC3)no2)cc1	0.5	-1.5	65.0*	5.7	48.2*	19.0	AlphaScreen DR=>6.48
Cc1ccc(-c2ocnc2C(=O)Nc2ccc(C#N)c(Cl)c2)cc1	-0.1	-0.2	3.5	-20.9	·	·
CCC(C)N1CCN(Cc2cc(OC)c(OC)c(OC)c2)CC1 (stereo unspecified)	-0.2	-1.1	75.4*	-0.9	3.4	1.1
CC(=O)N1C(C(=O)O)CSC12CCN(C)CC2 (stereo unspecified)	0.4	-1.0	12.9	1.2	·	·
CCC1CO/C(=C(\C=C(/Cl)[N+](=O)[O-])[N+](=O)[O-])N1Cc1ccc(Cl)nc1 (stereo unspecified)	0.1	-0.9	6.3	-9.1	·	·
CCC(CC)N1CCN(Cc2cccc(F)c2)CC1	0.6	-0.8	73.1*	-5.0	-8.4	-5.4
COC(=O)C1C(=O)N(C)C2(C)CC1c1cc(OC)ccc1O2 (stereo unspecified)	0.1	1.1	-7.3	13.9	·	·
CN1CC=C(c2noc(CCC(=O)Nc3ccc(Cl)cc3)n2)CC1	0.0	1.2	72.6*	-1.5	67.8*	46.1*
CN1CCN(Cc2ccc([N+](=O)[O-])s2)CC1	0.1	2.6	56.0*	-2.2	6.5	12.1
Fc1ccc(CN2CCN(Cc3cccc(Cl)c3)CC2)cc1	0.0	-0.2	68.2*	-0.9	-3.5	-2.0
Cc1ccc(/C=C2/C(=O)NC(=O)N(C)C2=O)cc1	-0.1	-0.2	-1.4	-6.0	·	·
CCCCC/C=C\C/C=C\C/C=C\C/C=C\CCCC(=O)O[C@H](COC(=O)CCCCCCCCCCCCCCCCC)COP(=O)(O)OCC[N+](C)(C)C	·	-2.2	4.0	·	·	·
CCCCCCc1ccc(O)cc1	0.3	4.1	9.2	-8.6	·	·
COc1ccc2[nH]c(C)c(CCNCc3c(C)nn(C)c3Cl)c2c1	-0.2	0.6	20.4	1.8	·	·
CC(C)N1CCN(Cc2cccnc2)CC1	-0.1	0.4	73.8*	12.6	4.2	7.4
CN1CCN(Cc2ccc(C(F)(F)F)cc2)CC1	0.0	-0.3	56.3*	0.9	-0.3	3.0
O=C(c1ccncc1)N1CCN(C2C3CC4CC(C3)CC2C4)CC1 (stereo unspecified)	0.2	1.1	75.6*	11.4	-3.0	-2.6
O=C(Cc1ccccc1)N1CCN(Cc2ccccc2C(F)(F)F)CC1	-0.1	0.0	44.2	7.9	·	·
SMILES	FBW7 activator	GPR151 ag	MITF primary	TEAD-YAP inh	MITF confirm	AlphaScreen intf2	others
CCOc1cc(CN2CCN(C(CC)CC)CC2)ccc1OC	-0.1	0.4	77.7*	3.6	0.6	-5.4
FC(F)(F)c1ccccc1CNCCc1ccc2c(c1)OCO2	0.2	0.9	54.7*	8.0	-16.2	-2.0
Fc1ccc(F)c(CN2CCN(c3ccccc3)CC2)c1	-0.1	-0.7	38.5	-7.3	·	·
O=C(CN1CCCCCC1)c1ccccc1	-0.1	0.0	-13.8	0.2	·	·
CC(C)N1CCN(Cc2cccc(F)c2)CC1	0.0	2.2	61.5*	2.1	-9.5	-12.0
Fc1ccc(CN2CCN(Cc3ccc(F)cc3)CC2)cc1	0.1	-0.5	74.5*	4.5	8.9	-7.3
OCCN1CCN(Cc2cccc(Br)c2)CC1	-0.1	-0.1	91.3*	7.5	-0.3	0.6
